Counter-ions that a name gives are not always drawn.

What all share (assay): Euclidean distance of Cell Painting phenotypic profile (signed KS, 77 features) to DMSO centroid (dimensionless distance); 5 or 10 uM (library dependent); higher = stronger phenotypic change vs DMSO (phenoactivity)
Holding throughout (details): 48 h

One test concerns 786-O. In a few lines:
(§1)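 Phenoactivity is computed as Euclidean distance to the median vehicle profile. The profiles, drawn from 77 Harmony features scored as signed Kolmogorov-Smirnov statistics versus same-plate vehicle wells, were corrected for plate position, correlation-weighted and replicate-averaged at the top dose. Stained cells were imaged confocally at 20X (9 fields/well) after 48 h with library compounds at 10 or 5 uM, 0.1% DMSO final, in five cancer lines and a healthy fibroblast line.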

Another test deals with A549. In a few lines: as §1
A further test has as its system DU145. A digest of the protocol: as §1
For the next test, the system named is FB. In a few lines: as §1
Another test relates to HEPG2. In a few lines:
as §1

The subject of the next test is OVCAR4. In a few lines:
as §1

In the case of `CN(N=O)C(=O)NC1C(O)OC(CO)C(O)C1O` (stereo not drawn) [Streptozotocin (STZ)], the Euclidean distance with 786-O came to 1.35; with A549 it was 0.706; with DU145, 0.768; with FB, 1.26; in the test with HEPG2, 0.501; with OVCAR4, 1.16.

As for `Cc1c(C(=O)NN2CCCCC2)nn(-c2ccc(Cl)cc2Cl)c1-c1ccc(Cl)cc1` [Rimonabant], the Euclidean distance in the test with 786-O was found to be 1.92; in the test with A549 it was 1.17; in the test with DU145, 1.04; in the test on FB it was 0.895; in the test with HEPG2 it was 0.664; in the test with OVCAR4 it was 1.22.

For `CCCCC(O)c1ccccc1` (stereo not drawn) [Fenipentol], the Euclidean distance is 1.46 in the test with 786-O; 1.44 with A549; 1.43 in the test on DU145; 0.766 in the test on FB; 0.912 in the test on HEPG2; 1.68 in the test on OVCAR4.

`CNCc1ccc(-c2cc(-c3nc(-c4ccc(S(=O)(=O)C(C)C)cc4)cnc3N)on2)cc1`: the Euclidean distance was determined as 3.55 in the test on 786-O; 3.91 in the test on A549; 3.77 in the test with DU145; 4.87 in the test on FB; 3.55 in the test on HEPG2; 4.32 in the test with OVCAR4.

As for `C=C(C)[C@@H]1CC[C@]2(C(=O)O)CC[C@]3(C)[C@H](CC[C@@H]4[C@@]5(C)CC[C@H](O)C(C)(C)[C@@H]5CC[C@]43C)[C@@H]12` [Betulinic acid], the Euclidean distance in the test with 786-O amounted to 1; in the test with A549, 0.893; with DU145 it was 0.693; with FB it was 0.844; with HEPG2, 0.744; with OVCAR4, 0.866.

Consider `COC(=O)N[C@H](C(=O)N1CCC[C@H]1C(=O)Nc1ccc([C@@H]2CC[C@@H](c3ccc(NC(=O)[C@@H]4CCCN4C(=O)[C@@H](NC(=O)OC)C(C)C)cc3)N2c2ccc(C(C)(C)C)cc2)cc1)C(C)C` [Ombitasvir (ABT-267)], for which the Euclidean distance in the test on 786-O was 1.9; with A549, 1.76; in the test with DU145 it was 1.29; in the test on FB, 1.1; with HEPG2, 1.24; with OVCAR4, 1.26.

On to `CO[C@@H]1[C@@H](O[C@@H]2O[C@H](C)[C@@H](O[C@H]3C[C@@](C)(O)[C@@H](OC(=O)CC(C)C)[C@H](C)O3)[C@H](N(C)C)[C@H]2O)[C@@H](CC=O)C[C@@H](C)[C@@H](O)/C=C/C=C/C[C@@H](C)OC(=O)C[C@H]1O` [Kitasamycin], for which the Euclidean distance in the test on 786-O was determined as 0.871; in the test with A549, 1.1; with DU145, 1.49; in the test on FB, 0.973; with HEPG2, 0.78; in the test with OVCAR4 it was 0.761.

For the molecule `Cc1nc(-c2ccc(OCC(C)C)c(C#N)c2)sc1C(=O)O` [Febuxostat], the Euclidean distance in the test with 786-O is 0.758; in the test on A549, 0.915; in the test on DU145, 0.667; in the test with FB, 0.514; in the test with HEPG2, 0.375; in the test with OVCAR4, 0.978.

On to `CCC[C@@H]1C[C@@H](C(=O)N[C@@H]([C@H]2O[C@H](SC)[C@H](O)[C@@H](O)[C@H]2O)[C@@H](C)O)N(C)C1` [Lincomycin HCl], for which the Euclidean distance in the test with 786-O amounted to 1.49; with A549 it was 0.984; in the test with DU145, 0.817; with FB, 1.01; in the test on HEPG2, 0.457; in the test on OVCAR4, 1.31.

Take `CCN1CCN(C(=O)N[C@@H](C(=O)N[C@@H]2C(=O)N3[C@@H]2SC(C)(C)[C@@H]3C(=O)O)c2ccccc2)C(=O)C1=O` [Piperacillin Sodium]: the Euclidean distance amounted to 1.11 in the test on 786-O; 0.62 in the test with A549; 0.884 with DU145; 1.1 with FB; 0.514 in the test with HEPG2; 1.25 with OVCAR4.

For `Nc1nc(Nc2ccc(S(N)(=O)=O)cc2)nn1C(=O)c1c(F)cccc1F`, the Euclidean distance in the test on 786-O was determined as 1.27; with A549 it was 1.64; in the test on DU145, 1.5; in the test on FB, 0.817; with HEPG2, 1.7; in the test with OVCAR4, 1.05.

In the case of `O=C1CC[C@@H](C(=O)N2CSC[C@H]2C(=O)O)N1` [Pidotimod], the Euclidean distance in the test with 786-O was 1.14; in the test with A549 it was 0.696; in the test on DU145 it was 0.731; in the test on FB, 0.833; with HEPG2, 0.84; with OVCAR4, 0.854.

Take `Cc1cnc(-c2cnc(NCCNc3ccc(C#N)cn3)nc2-c2ccc(Cl)cc2Cl)[nH]1`: the Euclidean distance in the test on 786-O came to 1.86; in the test with A549, 2.18; in the test on DU145 it was 1.61; in the test with FB it was 1.12; in the test with HEPG2 it was 1.15; in the test with OVCAR4, 1.13.

As for `CN1CCC(=C2c3ccccc3CCc3cccnc32)CC1` [Azatadine dimaleate], the Euclidean distance in the test on 786-O is 1.51; in the test on A549, 1.59; with DU145, 0.544; in the test on FB, 1.05; with HEPG2 it was 0.437; with OVCAR4, 1.44.

Regarding `O=C(O)c1ccc2nc(-c3cc(Cl)cc(Cl)c3)oc2c1` [Tafamidis], the Euclidean distance was 1.52 with 786-O; 0.941 in the test on A549; 1.1 with DU145; 0.77 with FB; 0.971 with HEPG2; 1.21 in the test on OVCAR4.

For `Cn1cc(-c2ccc3ncc(Cc4ccc5ncccc5c4)n3n2)cn1`, the Euclidean distance in the test with 786-O was 1.26; in the test on A549, 0.825; in the test with DU145, 0.747; in the test with FB, 0.784; in the test on HEPG2, 1.92; with OVCAR4 it was 1.31.

For the molecule `CCN(CC)C(=O)/C(C#N)=C/c1cc(O)c(O)c([N+](=O)[O-])c1` [Entacapone], the Euclidean distance was determined as 0.439 with 786-O; 0.512 in the test on A549; 0.513 in the test with DU145; 1.1 in the test on FB; 0.422 in the test with HEPG2; 0.77 in the test on OVCAR4.

For `CC[C@@H]([C@H](C)O)n1ncn(-c2ccc(N3CCN(c4ccc(OC[C@@H]5CO[C@@](Cn6cncn6)(c6ccc(F)cc6F)C5)cc4)CC3)cc2)c1=O` [Posaconazole], the Euclidean distance with 786-O worked out at 3.81; with A549, 2.06; in the test with DU145, 2.09; in the test on FB, 2.3; in the test on HEPG2, 1.43; in the test with OVCAR4, 1.21.

Turning to `C#CCN[C@@H]1CCc2ccccc21` [Rasagiline Mesylate], the Euclidean distance with 786-O was 1.19; with A549 it was 0.608; with DU145 it was 0.782; with FB, 0.686; with HEPG2, 1.01; in the test on OVCAR4, 1.18.

For the molecule `NS(=O)(=O)c1cc(C2(O)NC(=O)c3ccccc32)ccc1Cl` (stereo not drawn) [Chlorthalidone], the Euclidean distance with 786-O is 0.738; with A549 it was 0.425; in the test on DU145 it was 1.18; in the test on FB, 1.4; in the test on HEPG2 it was 0.481; in the test on OVCAR4, 0.876.

On to `CCOC(=O)[C@H](CCc1ccccc1)N[C@@H](C)C(=O)N1Cc2ccccc2C[C@H]1C(=O)O` [Quinapril HCl], for which the Euclidean distance in the test on 786-O amounted to 1.41; in the test with A549, 1.16; in the test with DU145, 0.942; in the test on FB, 1.09; in the test with HEPG2, 0.483; with OVCAR4, 1.04.

In the case of `CCOc1ccccc1OC(c1ccccc1)C1CNCCO1` (stereo not drawn) [Reboxetine mesylate], the Euclidean distance with 786-O worked out at 1.05; with A549, 0.873; in the test on DU145, 2.32; in the test on FB, 0.844; in the test with HEPG2 it was 2.49; in the test on OVCAR4 it was 0.786.

Take `CCCCC[C@H](O)/C=C/[C@H]1[C@H](O)CC(=O)[C@@H]1C/C=C\CCCC(=O)O` [Prostaglandin E2 (PGE2)]: the Euclidean distance in the test on 786-O is 1.77; in the test with A549 it was 0.85; in the test with DU145, 0.915; in the test with FB it was 1.08; in the test with HEPG2 it was 0.522; with OVCAR4 it was 1.33.
